DRD3 agonist = D3 dopamine receptor (human) agonism; D3R DiscoveRx beta-arrestin cells, luminescence, 90 min; P35462; max activation, %; AID 652048; 410,000 tested, 0.58% active; in the data active means max activation above about 30%
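Cells at 1500/well, incubated overnight, then treated with pinned compounds (dopamine as control) for 90 min at 37 degrees C. DiscoveRx reagent added for 30 - 60 minutes at room temperature; luminescence read.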
PI5P4Ka inh = blocks human PI5P4K alpha kinase activity; 330,000 tested, 1.2% active; P48426; max response, %; AID 652105; PI5P4Kalpha enzyme, ADP-Glo luminescence, 60 min; hits give low values; active means max response of -50% or lower; inconclusive means between -30% and -50%; inactive means -30% or higher; further: value at the top dose of about 77 µM
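Quantitative HTS of the MLSMR library against PI5P4Kalpha with substrate. ATP added last at 5 microM final; room temperature, 60 minutes. Remaining ATP depleted, ADP converted and read as luminescence.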
LDHA block = inhibitors of human lactate dehydrogenase A. 480,000 tested, 0.15% active. AID 1347041. activity change, % (values are at about 110 or 230 µM). purified LDHA, NADH/diaphorase-resazurin fluorescence; hits give low values. P00338; in the data active means activity change below about -30%; inconclusive means mostly about -25% to -30%
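Human LDH5 (2 nM) was incubated with 0.06 mM NADH and 0.2 mM pyruvate for 5 min at room temperature in Tris pH 7.4. Remaining NADH was coupled through diaphorase/resazurin, and resorufin fluorescence was read at 0 and 20 min.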
D3 antag = antagonists of human D3 dopamine receptor; 360,000 tested, 2.5% active; max response, negative = inhibition, %; P35462; D3R cells, DiscoveRx beta-arrestin luminescence, antagonist mode; hits give low values; AID 652054; in the data active means max response below about -50%; inconclusive means no clear call, values can overlap the other calls
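Cells expressing the human receptor were seeded at 1500 cells/well, incubated overnight at 37 degrees C in 5% CO2, then exposed to library compounds with dopamine controls for 90 minutes at 37 degrees C before luminescent detection.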
PI4K2A inh = inhibitors of human PI4K2A; activity change, negative = inhibition, % at 76.9 µM; 420,000 tested, 0.13% active; AID 1346378; purified PI4K2A, ADP-Glo luminescence, 1 h; hits give low values; in the data active means activity change below about -50%; inconclusive means mostly about -30% to -49%
Target sequence (Q9BTU6 whole entry, looked up): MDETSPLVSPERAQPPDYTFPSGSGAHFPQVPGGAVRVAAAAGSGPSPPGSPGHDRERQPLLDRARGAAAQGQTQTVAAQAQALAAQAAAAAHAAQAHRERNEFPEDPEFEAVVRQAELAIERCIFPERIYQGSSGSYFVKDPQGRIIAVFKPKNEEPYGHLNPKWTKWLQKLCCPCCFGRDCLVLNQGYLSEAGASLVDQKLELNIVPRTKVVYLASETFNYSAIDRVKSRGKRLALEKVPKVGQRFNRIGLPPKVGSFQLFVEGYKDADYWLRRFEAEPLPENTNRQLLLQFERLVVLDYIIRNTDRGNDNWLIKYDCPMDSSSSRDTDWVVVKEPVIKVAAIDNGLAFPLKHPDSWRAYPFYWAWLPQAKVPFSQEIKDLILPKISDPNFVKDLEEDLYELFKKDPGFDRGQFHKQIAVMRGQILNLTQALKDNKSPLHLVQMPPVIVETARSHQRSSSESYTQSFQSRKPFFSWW
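In this quantitative HTS, ADP production by PI4K2A was quantified luminescently after 1 h at ambient temperature; 100 microM adenosine served as plate-quality control.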
Numbers stand for hits; . = inactive; ? = inconclusive; / = no result shown; ! = not confirmed by another sample. An excerpt weighted towards active compounds, which were near 3.3% of everything screened.

SMILES | DRD3 agonist | PI5P4Ka inh | LDHA block | D3 antag | PI4K2A inh
Cc1ccc(C)c(-c2cc(C(=O)Nc3sc(C)c(C)c3C(N)=O)c3ccccc3n2)c1 | 46 | / | . | . | .
O=C1CSC(=Nc2ccc(Cl)cc2)N1Cc1ccco1 | . | . | . | . | .
CC(Sc1nccn1C)C(=O)Nc1sc2c(c1C#N)CCCCC2 (stereo not given) | / | / | . | / | /
COc1ccc(C(=O)N2CCCC(N3CCN(c4ccccc4F)CC3)C2)c(OC)n1 (stereo not given) | 38.4 | . | . | . | .
CN(C)c1ccc(/C=C2\Oc3ccc(C#Cc4cccc(N)c4)cc3C2=O)cc1 | 56.3 | . | . | . | .
Fc1ccccc1C(c1nnnn1C1CCCC1)N1CCN(Cc2ccccc2)CC1 (stereo not given) | . | . | . | . | .
Oc1cccc2ccc(/C=C/c3ccccc3Br)nc12 | . | . | . | -113.8 | .
Cc1ccc(NC(=O)NNC(=O)C2CC(c3cccnc3)=NO2)cc1 (stereo not given) | . | . | . | -62 | .
OCCC1CN(Cc2ccc(F)cc2)CCN1CCCc1ccccc1 (stereo not given) | . | . | . | -57.7 | .
CC(=O)Nc1ccc(C(=O)Nc2cccc(S(=O)(=O)N(C)c3ccccc3)c2)cc1 | . | . | . | . | .
COc1ccc(NC(=O)NCCCN2CCc3ccccc3C2)cc1 | . | . | . | -108.4 | .
Cc1ccc(/C=C/C(=O)NCC2COc3ccccc3O2)o1 (stereo not given) | . | -70 | . | . | .
COc1ccc(NC(=O)/C(C#N)=C/c2ccc(OCc3cc(=O)n4nc(C)sc4n3)cc2)cc1 | . | / | . | / | .
O=c1c(N=Nc2ccc(O)cc2)c(-c2ccccc2)[nH]n1-c1ccc([N+](=O)[O-])cc1 | . | . | . | -70.3 | .
Cc1ccccc1-c1cc(C(=O)Nc2nc3c(s2)CCCC3)c2ccccc2n1 | . | / | . | -91 | .
OCC1(CCc2ccccc2)CCN(C/C=C/c2ccccc2)CC1 | . | . | . | -54 | .
COC(=O)C1=C(C(=O)OC)SC2(S1)C(C(=O)OC)=C(C(=O)OC)SC1=C2c2cc(C)cc(C)c2NC1(C)C | . | . | . | -78 | .
O=C(N/C(=C/c1ccc(Br)cc1)C(=O)N1CCCCC1)c1ccccc1F | . | . | . | -57.1 | .
CN(CC(=O)N(C)C)Cc1ccc(F)c2cccnc12 | / | / | . | / | /
O=C(CCC(=O)N1CCOc2ccc(Cl)cc21)NCCCN1CCC(Cc2ccccc2)CC1 | . | . | . | -70.6 | .
Cc1ccc(Cn2ccc(NC(=O)c3cc(-c4ccccc4)on3)n2)cc1 | . | / | . | . | .
CC12C(=O)N(c3nccs3)C(=O)C1(C)C1CCC2O1 (stereo not given) | . | . | . | . | .
COc1cccc(C(=O)NCc2n[nH]c(=O)c3ccccc23)c1OC | / | / | . | / | /
CCCC(=O)OCCNc1cc(SCc2ccco2)c2nonc2c1[N+](=O)[O-] | . | -60.5 | . | . | ?
CC(C)CNc1nc(-c2ccc(O)c(C(N)=O)c2)cs1 | / | / | . | / | /
SMILES | DRD3 agonist | PI5P4Ka inh | LDHA block | D3 antag | PI4K2A inh
CCOC(=O)c1nnc(-c2ccccc2)nc1Sc1c(Cl)cccc1Cl | . | . | . | ? | .
COc1ccc(-c2csc(NC(=O)c3ccc(Cl)c(N4CCCC4=O)c3)n2)cc1F | / | / | . | / | /
O=c1oc2ccccc2c(Nc2ccc3ccccc3c2)c1[N+](=O)[O-] | . | . | . | -86 | .
O=C(NC1CCN(CC(F)F)CC1)c1cc2c(s1)CCCCC2 | / | / | . | / | /
OC(COc1c(Br)cc(Br)cc1Br)CN1CCOCC1 (stereo not given) | . | . | . | . | .
CCN1CCc2nc(N)sc2C1 | 40.2 | . | . | . | .
C=CCOC(=O)c1[nH]c2c(c1C)C(=O)CC(c1ccco1)C2 (stereo not given) | . | -60.5 | . | . | .
COc1cccc(NC(=O)CN(C)CC(=O)N(C)C2(C#N)CCC(C)CC2)c1 (stereo not given) | / | / | . | / | /
O=C1C=CC(=O)N1Cc1ccccc1 | . | -86.2 | . | -139.5 | .
CCCCN1CCN(C(=O)c2cc(-c3ccncc3)nc3c(C)c(C)ccc23)CC1 | / | / | . | / | /
O=C(NCCCN1CCc2ccccc2C1)Nc1ccc(Br)cc1 | . | . | . | -55.0 | .
CCOCCCNC(=S)NC1CC2CCC(C1)N2Cc1ccccc1 (stereo not given) | . | . | . | -62.2 | .
COc1ccc(-c2nc3cc(NC(=O)c4cc(OC)cc(OC)c4)ccc3o2)cc1 | / | / | . | / | /
Oc1ccc2c(ccc3[nH]cnc32)c1 | . | . | . | . | .
N#C/C(=C\c1ccc(O)c(Br)c1)C(=O)NCc1ccccc1 | . | . | . | . | .
CC1CCc2sc(-c3n[nH]c(=S)o3)cc2C1 (stereo not given) | . | -68.0 | . | . | .
O=C(Nc1ccccc1F)N(CCCN1CCOCC1)Cc1cc2cc3c(cc2[nH]c1=O)OCCO3 | . | . | . | -54.7 | .
CC(C)C(NC(=O)c1ccccc1Br)c1ccccc1 (stereo not given) | . | . | . | . | .
Cc1ccc(S(=O)(=O)CCCS(=O)(=O)c2ccc(C)cc2)cc1 | . | . | . | . | .
COCC(N)(c1ccccc1)c1nc2ccccc2n1C (stereo not given) | . | / | . | -88.9 | .
Cn1c(CNc2nc3ccccc3n2C)nc2ccccc21 | . | . | . | -69.6 | .
S=c1ncc2[nH]c(=S)[nH]c2[nH]1 | . | -84 | . | ? | .
COCCN1CCC(=O)C(C)C1C (stereo not given) | / | / | . | / | /
COC(=O)c1c(NS(=O)(=O)c2cccs2)sc2c1CCCC2 | . | . | . | -57 | .
O=C(NC(c1ccc2c(c1)OCO2)c1ccccn1)C1CCN(CCOc2ccccc2)CC1 (stereo not given) | . | . | . | -72 | .
SMILES | DRD3 agonist | PI5P4Ka inh | LDHA block | D3 antag | PI4K2A inh
C=CCSc1nnc(NC(=O)COc2ccc3ccccc3c2)s1 | . | / | . | -66 | .
Cc1ccc(N2C(=O)c3ccc(C(=O)O)cc3C2=O)cc1C | . | / | . | . | .
Cc1ccc(C)c(NC(=O)Cn2c(-c3nonc3N)nc3ccccc32)c1 | . | / | -33! | / | .
O=c1cc(CN2CCN(c3ccccc3O)CC2)c2cc(Cl)c(O)cc2o1 | / | / | . | / | /
O=S(=O)(Nc1ccccc1-c1n[nH]c(C2CC2)n1)c1ccc(F)cc1Cl | / | / | . | / | /
Cc1nc2c(o1)CCc1ccccc1C2N1CCN(C)CC1 (stereo not given) | . | . | . | -54.4 | .
O=C1N(c2ccccc2C(F)(F)F)O[C@@]1(c1ccccc1)C1CCCC1 | . | . | . | . | .
COc1ccc(CNC(=O)c2ccc(-n3ccnc3)c3ccoc23)cc1OC | . | . | . | -76 | ?
O=C(NN=C(c1ccccc1)c1ccccn1)c1ccccc1 | . | . | . | -56 | .
COc1cccc(C=C2SC(=S)NC2=O)c1 | . | -60 | . | . | .
CC1CCc2[nH]c3ccc(C(=O)NC4CCCC4)cc3c2C1 (stereo not given) | / | / | . | / | /
CC(C)c1nn(C)c(N(C)C)c1CNCc1ccc2c(c1)OCO2 | / | / | . | / | /

Bioassay records as filed in PubChem BioAssay.
